Compound activity: PubChem, several laboratories
MCL1-BIM inh: disrupts human MCL1 binding to BIM-BH3 peptide; 320,000 compounds, 0.68% hits; inhibition, % at 10.9 µM; GST-MCL1 / FITC-Bim-BH3 fluorescence polarization;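 active means inhibition above the mean inhibition of all tested compounds plus 3 SD, set per campaign, cut at about 40% in these data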;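 further: 0% = DMSO wells and 100% = unlabeled Bim-BH3 peptide control; higher means more loss of mP so more displacement of Bim peptide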
Mcl1 Bid PPI: disrupts binding of human Mcl-1 to Bid peptide; Q07820; TR-FRET Mcl-1/Bid-Dy647 peptide binding, 1536-well; inhibition, % at 21.7 µM; 220,000 compounds, 0.97% hits; AID 1021;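 active means compounds that cut the binding signal by more than half at the single screening dose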;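 further: His-tagged Mcl-1 with europium anti-His antibody binding Bid BH3 peptide; 0% = Mcl-1 plus peptide wells and 100% = peptide-only wells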
14-3-3 Bad PPI: disrupts binding of bovine 14-3-3 zeta to phospho-Bad peptide. TR-FRET 14-3-3zeta/Dy647-pBad peptide displacement, 1 h. inhibition, % at 21.7 µM. 220,000 compounds, 0.71% hits. AID 781;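 active means inhibition above about 70%, limit read from the data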;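 further: 0% = full 14-3-3 plus peptide FRET controls and 100% = background without 14-3-3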
Target sequence (P63103 whole entry, looked up): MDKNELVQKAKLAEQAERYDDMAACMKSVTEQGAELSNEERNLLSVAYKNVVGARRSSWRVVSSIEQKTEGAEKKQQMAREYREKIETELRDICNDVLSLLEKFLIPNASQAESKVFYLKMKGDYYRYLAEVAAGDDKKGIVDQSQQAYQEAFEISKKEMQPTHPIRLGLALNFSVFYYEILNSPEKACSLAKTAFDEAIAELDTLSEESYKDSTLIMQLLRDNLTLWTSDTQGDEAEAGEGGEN
Bim-Mcl-1: human Bim-Mcl-1 interaction inhibition; Q07820; Bead-based flow cytometry, Bim peptide-Mcl-1 binding; inhibition, % at 10 µM; 190,000 compounds, 0.1% hits; in the data active means inhibition above about 40%;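 further: 0% = no compound tracer wells and 100% = peptide blocker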
Mcl1-Noxa inh: disrupts binding of human Mcl-1 to Noxa peptide; Q07820; TR-FRET Mcl-1/Noxa peptide binding, 2 h; inhibition, % at 21.7 µM; 220,000 compounds, 1.5% hits; AID 1022;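 active means compounds that cut the protein-peptide binding signal by more than 50% relative to plate controls in a single-dose test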;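 further: His-tagged Mcl-1 with rhodamine Noxa BH3 peptide and terbium anti-His antibody; 0% = Mcl-1 plus Noxa peptide wells and 100% = peptide-only wells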
* hit, by the source's call; · = not tested or not shown. Only some compounds are listed: those with a hit (about 2.5% of all), similar ones and a draw of the others.

SMILES | MCL1-BIM inh | Mcl1 Bid PPI | 14-3-3 Bad PPI | Bim-Mcl-1 | Mcl1-Noxa inh
CC(C)Cn1cc(C(=O)N2CCC(C)CC2)c2c3ccccc3n(C)c2c1=O | 0.9 | -0.6 | 22.3 | 1.0 | 22.3
COc1cc(/C=C2\C(=O)N(c3ccc(NC(C)=O)cc3)N=C2c2ccccc2)ccc1O | 5.3 | -15.8 | -3.2 | -1.0 | 58.3*
COc1cccc(C(=O)NN2c3ccccc3CCc3ccccc32)c1 | 3.0 | -15.2 | -17.1 | -5.0 | 10.2
COc1ccc(CCNC(=O)C(CC(C)C)NC(N)=O)cc1 (stereo not given) | 3.3 | -9.6 | -1.9 | 0.0 | -12.4
CNC(=O)CN(C1CCCCC1)S(=O)(=O)c1ccc(OC)c(Cl)c1 | -16.9 | 97.9* | 23.6 | 0.0 | -8.7
O=C1c2ccccc2C(=O)N1CC#CCN1CCN(C(c2ccccc2)c2ccccc2)CC1 | 3.5 | 62.3* | 32.8 | -4.0 | 21.8
O=C(NC1CCC(O)CC1)c1cc(-c2ccco2)nc2ccccc12 (stereo not given) | 38.6 | -43.2 | 12.2 | 0.0 | 54.5*
COc1cc(NC(=O)c2cc3c(C)nc4ccccc4c3o2)cc(OC)c1OC | 2.9 | -19.9 | 14.2 | -1.0 | 55.7*
Cc1ccc(/C=C2/C(=O)c3ccc(C(=O)O)cc3C2=O)o1 | · | -95.2 | 12.9 | 0.0 | 72.1*
CC(C)c1ccc(/C=C2\Oc3c(ccc(O)c3CN3CCN(C)CC3)C2=O)cc1 | 35.7 | -24.0 | -12.6 | 1.0 | 4.0
COc1ccc(-c2csc(NC(=S)NC(=O)c3cccs3)n2)cc1OC | · | -87.2 | -12.7 | 0.0 | 82.0*
COc1ccc(C2=CC3=C(Br)C(=O)C(C)(OC(=O)c4ccc(Cl)nc4)C(=O)C3=CO2)cc1 (stereo not given) | 26.4 | -9.9 | 15.3 | · | 52.6*
O=C(CSCc1cnn(-c2ccccc2)c1-n1cccc1)NCc1ccccn1 | -1.6 | -44.3 | -20.2 | 2.0 | 1.8
CC1CN(C(=O)Cn2cc(SCC(=O)N3CCOCC3)c3ccccc32)CC(C)O1 (stereo not given) | -0.1 | · | · | · | ·
O=C1/C(=C\c2ccc(O)c(O)c2)C(c2ccccc2)=NN1c1ccccc1 | · | -34.4 | 41.3 | 1.0 | 71.2*
Cc1[nH]c2ccccc2c1/C=N/Nc1ccc([N+](=O)[O-])cc1 | -60.6 | -54.8 | -6.2 | -20.0 | 75.4*
CN=c1scc(C)n1/N=C/c1cc(Br)c(O)c(OC)c1 | 7.2 | -40.1 | -5.8 | 0.0 | 52.6*
N=C1/C(=C/c2cccn2-c2ccc([N+](=O)[O-])cc2)C(=O)N=C2SC=CN12 | 21.4 | -63.1 | 11.4 | -7.0 | 61.2*
O=[N+]([O-])c1c(NCCCO)cc(Sc2ccc(Cl)cc2)c2nonc12 | 7.3 | 10.2 | -3.9 | 0.0 | 8.7
O=C(COc1ccccc1)NC1CCSc2ccccc21 (stereo not given) | -4.8 | · | · | · | ·
O=C(c1ccccc1)N1CCN(Cc2ccccc2Br)CC1 | -9.0 | 83.7* | 45.6 | -1.0 | 31.6
COc1ccc(/C=N/c2c(-c3ccco3)nc3ccccn23)cc1OC | 47.0* | -3.1 | 1.4 | 0.0 | 35.3
O=C(Cc1ccccc1)N/N=C/c1ccc[nH]1 | -1.7 | -40.5 | -1.5 | · | -11.6
COc1ccc(CNC(=O)Cn2ncn3c(cc4ccccc43)c2=O)cc1 | 4.3 | -5.1 | 16.3 | · | 2.7
Cc1ccc(S(=O)(=O)N2CCC(C(=O)Nc3nnc(-c4ccco4)s3)CC2)cc1 | 1.2 | -7.8 | -19.5 | -2.0 | -50.0
SMILES | MCL1-BIM inh | Mcl1 Bid PPI | 14-3-3 Bad PPI | Bim-Mcl-1 | Mcl1-Noxa inh
COCCNC(=O)c1c(N)n(CCC2=CCCCC2)c2nc3ccccc3nc12 | 52.3* | -10.2 | 65.7 | 0.0 | 8.6
Cc1cccc(C)c1NC(=O)CCCSc1nc2ccccc2s1 | -5.2 | -32.5 | -5.2 | 4.0 | 4.1
C=CCN(CC=C)C(=S)NC(=O)Cc1cccc2ccccc12 | 12.2 | -50.1 | 18.2 | 0.0 | 61.5*
COC(=O)c1cc(Br)ccc1N(Cc1cc(OC)cc(OC)c1)S(C)(=O)=O | 4.9 | · | · | · | ·
COc1cc(N2CCCC2)c(OC)cc1/C=C(/C#N)c1cccc(F)c1 | -94.0 | -21.2 | -6.1 | -22.0 | 79.6*
CC(C)(C)NC(=O)c1sccc1C(=O)O | -0.2 | 90.3* | 76.7* | 0.0 | 54.2*
Cc1ccc(N2C(=O)[C@@H]3[C@H](C2=O)C2c4ccccc4C=CN2[C@@H]3C(=O)c2ccco2)cc1 (stereo not given in full) | · | 10.6 | 0.3 | -5.0 | 26.4
COc1ccccc1NC(=O)c1cc2c(CO)cnc(C)c2oc1=Nc1ccccc1 | -4.5 | · | · | · | ·
